Where “and” joins values, the source holds several entries; their conditions need not be identical. Equal values may be shown once. Records with an inconclusive call do not appear. Entries that show only a call come without a potency. Some structures have more than one record in an assay (separate samples or runs), and their calls can disagree. Calls of active or inactive are those of the source. The call rests on the fitted dose curve; in most records, active means well fitted curve in the direction sought with a large enough effect in the repeat runs; inconclusive means weak or mixed curves; inactive means no such curve, though single readings can be large; an effect the other way counts as inactive or inconclusive.

In PubChem BioAssay (Tox21) one finds Potency data, which are given here for 39 molecules.

One assay in a line: A CellTox Green Cytotoxicity Assay to monitor cytotoxicity in HepG2 cells - 40 hour (AID 1224879). Further: nearly all actives have a fitted effect of over 40% in size. Further: potency means the concentration at half of the fitted maximal effect. The following applies: CellTox Green fluorescence; series mostly up to 76.8 µM. An outline of the steps:
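Fluorescent DNA-binding dye, 600 HepG2 cells/well, 5 h preincubation then compound in DMSO; same plates read at 0–40 h, 37 C.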
With `CC1=CCC(C(C)(C)O)CC1` (stereo not drawn), the Potency result is “inactive and 21.9 µM (active)”.

Take `Nc1ncn([C@@H]2O[C@H](CO)[C@@H](O)[C@H]2O)c(=O)n1`: the Potency entry is “inactive”.

Turning to `CCOC(=O)C(C#N)=C(c1ccccc1)c1ccccc1`, the Potency entry was “inactive”.

Take `CCC(C)(O)CCCC(C)C` (stereo not drawn): the Potency result is “inactive”.

For the molecule `CCCCNS(=O)(=O)c1ccccc1`, the Potency entry was “inactive”.

As for `CC(C)CC(C)(O)C#CC(C)(O)CC(C)C` (stereo not drawn), the Potency entry is “inactive”.

As to `c1ccc2c(c1)c1cccc3ccc4cccc2c4c31`, the Potency entry is “inactive”.

Consider `O=C(/C=C/c1ccccc1)OCc1ccccc1`, for which the Potency result is “inactive”.

Consider `CC(C)(C)NC(=O)[C@H]1CC[C@H]2[C@@H]3CC[C@H]4NC(=O)C=C[C@]4(C)[C@H]3CC[C@]12C`, for which the Potency result was “inactive”.

For `CCCc1c(OCCCCc2nn[nH]n2)ccc(C(C)=O)c1O`, the Potency result is “inactive”.

For the molecule `CCCCCCCCCCCO`, the Potency result is “inactive”.

With `COc1ccc(OC)c(C(O)CNC(=O)CN)c1` (stereo not drawn), the Potency result was “inactive”.

On to `COC(=O)Nc1nc2ccc(S(=O)c3ccccc3)cc2[nH]1` (stereo not drawn), for which the Potency is 848 nM (active).

Turning to `Cc1ncc[nH]1`, the Potency result is “inactive”.

Consider `Cc1ccc(C(=O)c2cc(O)c(O)c([N+](=O)[O-])c2)cc1`, for which the Potency was 49 µM (active) and inactive.

For the molecule `CN1C(C(=O)Nc2ccccn2)=C(O)c2ccccc2S1(=O)=O`, the Potency entry is “inactive”.

For `Cc1c(OCC(F)(F)F)ccnc1CS(=O)c1nc2ccccc2[nH]1` (stereo not drawn), the Potency result is “inactive”.

Consider `Nc1ccc(Nc2ccccc2)cc1`, for which the Potency result was “inactive”.

In the case of `COc1cc([C@@H]2c3cc4c(cc3[C@H](O)[C@H]3COC(=O)[C@H]23)OCO4)cc(OC)c1OC`, the Potency entry is “inactive”.

As to `CC(C)OC=O`, the Potency entry was “inactive”.

As to `OC(CCl)CCl`, the Potency result is “inactive”.

For `CC(C)OB(OC(C)C)OC(C)C`, the Potency entry was “inactive”.

In the case of `C[Si](C)(C)O[Si](C)(C)C`, the Potency result was “inactive”.

Turning to `c1cc(-c2ccncc2)ccn1`, the Potency entry was “inactive”.

Regarding `NNc1ccc(C(=O)O)cc1`, the Potency result is “inactive”.

On to `O=C(OCc1ccccc1)c1ccccc1O`, for which the Potency entry is “inactive”.

For the molecule `NC=O`, the Potency result is “inactive”.

As for `Cc1cc2nc3c(=O)[nH]c(=O)nc-3n(C[C@H](O)[C@H](O)[C@H](O)CO)c2cc1C`, the Potency is 43.2 µM (active) and 40.5 µM (active) and 11.7 µM (active).

As for `Nc1ncnc2nc[nH]c12`, the Potency entry is “inactive”.

For `CC(CCC(=O)O)(c1ccc(O)cc1)c1ccc(O)cc1`, the Potency result was “inactive”.

As for `C=C(C)C1CC=C(C)CC1` (stereo not drawn), the Potency result is “inactive”.

`Cc1[nH]c(=O)c(C#N)cc1-c1ccncc1`: the Potency entry was “inactive”.

On to `O=C(c1ccccc1)c1ccc(O)cc1O`, for which the Potency result is “inactive and 43.6 µM (active)”.

As for `CCCCCCCCCC(=O)OC`, the Potency entry was “inactive”.

For `Cc1cccc(C(=O)O)c1`, the Potency result was “inactive”.

On to `c1ccc(Nc2ccccc2)cc1`, for which the Potency was 34700 nM (active).

Take `CCCC(=O)O`: the Potency result was “inactive”.

For the molecule `O=[N+]([O-])c1ccc2c(c1)Cc1ccccc1-2`, the Potency entry is “inactive”.

As for `OCCO`, the Potency result was “inactive”.

The nature of the next assay: qHTS RealTime-Glo MT Cell Viability Assay in HEK293 cells - 0 hour (AID 1224880). Further: top concentration of the series differs between compounds; nearly all actives have a fitted effect of over 45% in size. The conditions noted are these: RealTime-Glo luminescence; series mostly up to 76.8 µM. An outline of the steps: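 Measured as luminescence from the same continuously cultured HEK293 wells at successive time points (0, 8, 16, 24, 32, 40 h) after compound addition. Reagent present from seeding; dosing at 5 h; incubation 37 C.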
(Quantitative high-throughput screening tests each substance at several concentrations.)
As to `CC1=CCC(C(C)(C)O)CC1` (stereo not drawn), the Potency result was “inactive”.

Turning to `Nc1ncn([C@@H]2O[C@H](CO)[C@@H](O)[C@H]2O)c(=O)n1`, the Potency result was “inactive”.

Take `CCOC(=O)C(C#N)=C(c1ccccc1)c1ccccc1`: the Potency result was “inactive”.

With `CCC(C)(O)CCCC(C)C` (stereo not drawn), the Potency result was “inactive”.

Consider `CCCCNS(=O)(=O)c1ccccc1`, for which the Potency entry was “inactive”.

With `CC(C)CC(C)(O)C#CC(C)(O)CC(C)C` (stereo not drawn), the Potency result was “inactive”.

Take `c1ccc2c(c1)c1cccc3ccc4cccc2c4c31`: the Potency entry is “inactive”.

Take `O=C(/C=C/c1ccccc1)OCc1ccccc1`: the Potency result is “inactive”.

Take `CC(C)(C)NC(=O)[C@H]1CC[C@H]2[C@@H]3CC[C@H]4NC(=O)C=C[C@]4(C)[C@H]3CC[C@]12C`: the Potency entry is “inactive”.

For the molecule `CCCc1c(OCCCCc2nn[nH]n2)ccc(C(C)=O)c1O`, the Potency entry is “inactive”.

As to `CCCCCCCCCCCO`, the Potency entry was “inactive”.

On to `COc1ccc(OC)c(C(O)CNC(=O)CN)c1` (stereo not drawn), for which the Potency entry is “inactive”.

As for `COC(=O)Nc1nc2ccc(S(=O)c3ccccc3)cc2[nH]1` (stereo not drawn), the Potency entry is “inactive”.

Turning to `Cc1ncc[nH]1`, the Potency entry was “inactive”.

`Cc1ccc(C(=O)c2cc(O)c(O)c([N+](=O)[O-])c2)cc1`: the Potency result is “inactive”.

Take `CN1C(C(=O)Nc2ccccn2)=C(O)c2ccccc2S1(=O)=O`: the Potency result is “inactive”.

With `Cc1c(OCC(F)(F)F)ccnc1CS(=O)c1nc2ccccc2[nH]1` (stereo not drawn), the Potency entry was “inactive”.

Consider `Nc1ccc(Nc2ccccc2)cc1`, for which the Potency entry is “inactive”.

In the case of `COc1cc([C@@H]2c3cc4c(cc3[C@H](O)[C@H]3COC(=O)[C@H]23)OCO4)cc(OC)c1OC`, the Potency entry is “inactive”.

In the case of `CC(C)OC=O`, the Potency result was “inactive”.

Turning to `OC(CCl)CCl`, the Potency entry was “inactive”.

Consider `CC(C)OB(OC(C)C)OC(C)C`, for which the Potency result was “inactive”.

With `C[Si](C)(C)O[Si](C)(C)C`, the Potency entry was “inactive”.

Turning to `c1cc(-c2ccncc2)ccn1`, the Potency result is “inactive”.

`NNc1ccc(C(=O)O)cc1`: the Potency result is “inactive”.

Take `O=C(OCc1ccccc1)c1ccccc1O`: the Potency entry is “inactive”.

Regarding `NC=O`, the Potency entry is “inactive”.

Turning to `Cc1cc2nc3c(=O)[nH]c(=O)nc-3n(C[C@H](O)[C@H](O)[C@H](O)CO)c2cc1C`, the Potency result was “inactive”.

Take `Nc1ncnc2nc[nH]c12`: the Potency result is “inactive”.

For the molecule `CC(CCC(=O)O)(c1ccc(O)cc1)c1ccc(O)cc1`, the Potency result was “inactive”.

Regarding `C=C(C)C1CC=C(C)CC1` (stereo not drawn), the Potency result was “inactive”.

Consider `Cc1[nH]c(=O)c(C#N)cc1-c1ccncc1`, for which the Potency result is “inactive”.

In the case of `O=C(c1ccccc1)c1ccc(O)cc1O`, the Potency entry is “inactive”.

Regarding `CCCCCCCCCC(=O)OC`, the Potency entry is “inactive”.

`Cc1cccc(C(=O)O)c1`: the Potency result is “inactive”.

As to `c1ccc(Nc2ccccc2)cc1`, the Potency result was “inactive”.

On to `CCCC(=O)O`, for which the Potency entry is “inactive”.

Take `O=[N+]([O-])c1ccc2c(c1)Cc1ccccc1-2`: the Potency result is “inactive”.

As to `OCCO`, the Potency result was “inactive”.
